39 compounds from PubChem BioAssay (NCATS) can be followed below.

Where “and” joins values, the source holds several entries; their conditions need not be identical. Equal entries are not always repeated. Records with an inconclusive call do not appear. A number with no mark means an inactive call. Calls of active or inactive are those of the source. Calls follow the shape of the dose curve; as a rule, active = well fitted curve in the direction sought with a large enough effect; inconclusive = small, poorly fitted or top-dose-only effect, or another doubt; inactive = no such curve, though single readings can be large or run the other way.
% is scaled to controls: 0 for no effect and ±100 for the full control effect; potency is read from the fitted curve at half-maximal effect.

This assay is described as follows: qHTS Assay for Identifying Gametocytocidal Compounds (AID 743244).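 As to max response: actives lower the fluorescent signal which means gametocytes are killed.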 The conditions noted are these: P. falciparum 3D7 stage III-V gametocytes, alamarBlue, 72 h; max response: active compounds read low. The method in brief: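 P. falciparum 3D7 stage III–V gametocytes (20,000 cells/well) were exposed to compounds for 72 h at 37 °C, 5% CO2. AlamarBlue was then added for 24 h; decreased resorufin fluorescence (Ex 525/Em 598 nm) indicated loss of viability.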
Regarding `COc1cc(C(=O)NC2CCCNC2)cc(OC)c1OC` (centres undefined), the max response is -0.328%.
On to `CC(=O)Nc1c(I)c(NC(C)=O)c(I)c(C(=O)O)c1I`, for which the max response is -5.52%.
Still for that read-out and setting: to `CC1(C)O[C@@H]2C[C@H]3[C@@H]4CCC5=CC(=O)C=C[C@]5(C)[C@@]4(F)[C@@H](O)C[C@]3(C)[C@]2(C(=O)CO)O1` belongs -0.0995%; to `CC(=O)N[C@@H](CCC(N)=O)C(=O)O`, 4.31%; to `CC(NN)c1ccccc1` (centres undefined), -6.49%.
The same measure, in the same setting: with `N#C/C(=C1/SC[C@@H](c2ccc(Cl)cc2Cl)S1)n1ccnc1` the figure was 8.83% and -5.83% and 7.31%; with `C[N+]1(C)CCC(OC(=O)C(O)(c2ccccc2)C2CCCC2)C1` (centres undefined), -10.9% and -9.67%; with `Cc1ccccc1C(=O)N1CC/C(=N\OS(=O)(=O)O)c2ccc(Cl)cc21`, 0.506%.
For `CO/N=C(/C(=O)N[C@@H]1C(=O)N2C(C(=O)O)=C(Cn3nnc(C)n3)CS[C@H]12)c1csc(N)n1`, the max response was -11.7%.
In the case of `CO[C@@H]1[C@@H](OC)[C@H](C)[C@@](O)(CC(=O)O)O[C@H]1[C@H](C)[C@H]1O[C@@]2(CC[C@@](C)([C@H]3CC[C@@](C)([C@@H]4O[C@@H]([C@H]5O[C@](C)(O)[C@H](C)C[C@@H]5C)C[C@@H]4OC4C[C@H](OC)[C@@H](OC)[C@H](C)O4)O3)O2)C[C@H](O)[C@H]1C` (some centres undefined), the Potency is 0.0935 µM (active).
On to `CO/N=C(/C(=O)N[C@@H]1C(=O)N2C(C(=O)[O-])=C(C[n+]3ccn4ncccc43)CS[C@H]12)c1nsc(N)n1`, for which the max response is -9.85% and -19.4%.
Turning to `O=C1CC[C@H](C(=O)N2CCCCC2)N1`, the max response was -15.9%.
`OCc1cccnc1`: the max response is -22.7%.
Same read-out and setting: to `O=C(O)CNC(=O)CNC(=O)CNC(=O)CSC(=O)c1ccccc1` belongs 0.93%; to `O=C(O)Cc1ccccc1Oc1ccc(Cl)cc1Cl`, 10.5%; to `c1ccc(C(O[C@H]2CCCN(CCc3ccc4c(c3)OCO4)C2)c2ccccc2)cc1`, -6.18%.
Regarding `C1N2CN3CN1CN(C2)C3`, the max response was 2.07%.
`CC(C)(C)C(=O)OCOC(=O)C1N2C(=O)CC2S(=O)(=O)C1(C)C` (centres undefined): the max response is 0.683%.
On the same count and under the same terms, to `CC(=O)OCC[N+](C)(C)C` belongs 0.348%; to `Nc1ncnc2nc[nH]c12`, 3.66%; to `N[C@@H](Cc1cc(I)c(O)c(I)c1)C(=O)O`, 18.2%.
For the compound `CC(NCCC(c1ccccc1)c1ccccc1)c1ccccc1` (centres undefined), the Potency was 12.6 µM (active).
Take `CNC[C@H](O)[C@@H](O)[C@H](O)[C@H](O)CO`: the max response was 10.7%.
For `CC1(C)S[C@@H]2[C@H](NC(=O)C(c3ccccc3)S(=O)(=O)O)C(=O)N2[C@H]1C(=O)O` (some centres undefined), the max response was -17.7%.
On the same count and under the same terms, with `CC(=O)Nc1ccn(C2COC(COC(=O)c3ccccc3)O2)c(=O)n1` (centres undefined) the figure was -5.34%; with `COc1c(C)c2c(c(O)c1C/C=C(\C)CCC(=O)OCCN1CCOCC1)C(=O)OC2`, 2.71%; with `CN(C(=O)C(Cl)Cl)c1ccc(OC(=O)c2ccco2)cc1`, 8.61%.
Still for that read-out and setting: with `CC(C)=CCC/C(C)=C/CC/C(C)=C/CCC(=O)OC/C=C(\C)CCC=C(C)C` the figure was -4.29%; with `CCN1CCN(c2cc(-c3ccc(F)cc3)c3c(n2)CCCCCC3)CC1`, 9.24%.
Still for that read-out and setting: to `O=C1CC2(CCCC2)CC(=O)N1CCNCC1COc2ccccc2O1` (centres undefined) belongs 2.39%.
On to `CC1c2ccccc2CN1NC(=O)c1ccc(Cl)c(S(N)(=O)=O)c1` (centres undefined), for which the max response was 33.5%.
Regarding `O=C(O)[C@H](O)[C@@H](O)[C@H](O[C@@H]1O[C@H](CO)[C@H](O)[C@H](O)[C@H]1O)[C@H](O)CO`, the max response is -7.07%.
On the same count and under the same terms, with `Nc1c[n+](N2CCOCC2)no1` the figure was 2.15%; with `O=C(Nc1ccc(S(=O)(=O)N2CCOCC2)cc1)c1cc(Cl)ccc1NS(=O)(=O)c1ccc(Cl)s1`, 15.3%.
With `O=C1[C@@H]2[C@H]3CC[C@H](C3)[C@@H]2C(=O)N1CCCCN1CCN(c2ncccn2)CC1`, the max response is 4.19%.
Regarding `CC[C@@H]([C@H](C)O)n1ncn(-c2ccc(N3CCN(c4ccc(OC[C@@H]5CO[C@@](Cn6cncn6)(c6ccc(F)cc6F)C5)cc4)CC3)cc2)c1=O`, the max response is 13.4%.
As to `CCCCCC(=O)O[C@]1(C(C)=O)CC[C@H]2[C@@H]3CCC4=CC(=O)CC[C@]4(C)[C@H]3CC[C@@]21C`, the max response was 7.11%.
Same read-out and setting: with `CCCc1c2oc(C(=O)O)cc(=O)c2cc2c(=O)cc(C(=O)O)n(CC)c12` the figure was -6.99%; with `O=[N+]([O-])c1nccn1CO[C@@H](CO)[C@H](O)CO`, -9.19%.
